Each structure is given as a SMILES string. Counter-ions that a name gives are not always drawn. ± gives the standard error. In all, about 1,300 compounds went through this assay and about 130 (10%) showed an effect of 50% or more. This excerpt belongs to a sample that is enriched for strong results.

This assay concerns Trichoderma virens ATCC 9645. Description: growth yield (OD600) with compound + IPBC relative to untreated control; higher = less growth inhibition. To be noted: compound concentration: 100 uM, IPBC concentration: 200 ng/ml. The gist of the method:
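Trichoderma virens ATCC 9645 spores at 15,000 spores ml^−1 in potato dextrose broth were exposed in 96-well plates to library compounds at 100 μM final, with or without a biocide at 200 ng ml^−1. After growth at 30 °C, OD600 was read at 40 h and 72 h. Values are growth relative to the control without either agent, averaged over duplicate screens.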

For the compound `CC(=O)OC1CN2CCC1CC2` (stereo unspecified) [Aceclidine Hydrochloride] + CCCCNC(=O)OCC#CI [3-iodo-2-propynyl butylcarbamate (IPBC)], the growth yield runs as follows: (40 h) 80.85 ± 0.79%; (72 h) 86.84 ± 0.21%.
Regarding `CC(C)(CO)C(O)C(=O)NCCCO` (stereo unspecified) [Panthenol (D)] + CCCCNC(=O)OCC#CI [3-iodo-2-propynyl butylcarbamate (IPBC)], the growth yield by setting is: (40 h) 87.2 ± 0.48%; (72 h) 90.09 ± 0.52%.
Regarding `CC(C)(C)NCC(O)c1ccc(O)c(CO)c1` (stereo unspecified) [Salbutamol] + CCCCNC(=O)OCC#CI [3-iodo-2-propynyl butylcarbamate (IPBC)], the growth yield runs as follows: (40 h) 85.93 ± 0.16%; (72 h) 93 ± 0.94%.
For `OCc1cc(C(O)CNCCCCCCOCCCCc2ccccc2)ccc1O` (stereo unspecified) [Salmeterol] + CCCCNC(=O)OCC#CI [3-iodo-2-propynyl butylcarbamate (IPBC)], the growth yield by setting is: (40 h) 34.9 ± 1.6%; (72 h) 75.1 ± 3.4%.
In the case of `CC(C)(C)NC[C@H](O)c1ccc(O)c(CO)c1` [Levalbuterol hydrochloride] + CCCCNC(=O)OCC#CI [3-iodo-2-propynyl butylcarbamate (IPBC)], the growth yield is 86.2 ± 2.4% (40 h) and 90.3 ± 2.6% (72 h).
Turning to `C1N2CN3CN1CN(C2)C3` [Methenamine] + CCCCNC(=O)OCC#CI [3-iodo-2-propynyl butylcarbamate (IPBC)], the growth yield (40 h) was 89 ± 1.3% and the growth yield (72 h) came to 93.13 ± 0.84%.
On to `Nc1ccc(/N=N/c2ccccc2)c(N)n1` [Phenazopyridine hydrochloride] + CCCCNC(=O)OCC#CI [3-iodo-2-propynyl butylcarbamate (IPBC)], for which the growth yield reads like this: (40 h) 7.15 ± 0.48%; (72 h) 13.5 ± 1.8%.
As to `Nc1c2ccccc2nc2ccccc12` [Aminacrine] + CCCCNC(=O)OCC#CI [3-iodo-2-propynyl butylcarbamate (IPBC)], the growth yield was 85.5 ± 5.4% (40 h) and 96.3 ± 3.4% (72 h).
Consider `Cc1cccc(C)c1NC1=NCCCS1` [Xylazine] + CCCCNC(=O)OCC#CI [3-iodo-2-propynyl butylcarbamate (IPBC)], for which the growth yield is 84.3 ± 4.3% (40 h) and 88.8 ± 2.8% (72 h).
The like results for `CN(C)CCN(Cc1ccccc1)c1ccccn1` [Tripelennamine hydrochloride] + CCCCNC(=O)OCC#CI [3-iodo-2-propynyl butylcarbamate (IPBC)] were, in that order, 95 ± 3.5% and 95.2 ± 1.9%.
Regarding `CC(C)(C)NC(=O)[C@H]1CC[C@H]2[C@@H]3CC[C@H]4NC(=O)C=C[C@]4(C)[C@H]3CC[C@]12C` [Finasteride] + CCCCNC(=O)OCC#CI [3-iodo-2-propynyl butylcarbamate (IPBC)], the growth yield runs as follows: (40 h) 84.2 ± 7.9%; (72 h) 87.5 ± 6.7%.
Turning to `Cc1c(O)c(=O)n(-c2ccccc2)n1C` [Antipyrine, 4-hydroxy] + CCCCNC(=O)OCC#CI [3-iodo-2-propynyl butylcarbamate (IPBC)], the growth yield came out at 91.5 ± 2.2% (40 h) and 92.2 ± 1.4% (72 h).
Regarding `CO/N=C(\C(=O)N[C@@H]1C(=O)N2C(C(=O)O)=C(COC(N)=O)CS[C@H]12)c1ccco1` [Cefuroxime sodium salt] + CCCCNC(=O)OCC#CI [3-iodo-2-propynyl butylcarbamate (IPBC)], the growth yield by setting is: (40 h) 92.13 ± 0.64%; (72 h) 92.2 ± 2%.
On to `CC[C@H]1OC(=O)[C@H](C)[C@@H](O[C@H]2C[C@@](C)(OC)[C@@H](O)[C@H](C)O2)[C@H](C)[C@@H](O[C@@H]2O[C@H](C)C[C@H](N(C)C)[C@H]2O)[C@](C)(OC)C[C@@H](C)C(=O)[C@H](C)[C@@H](O)[C@]1(C)O` [Clarithromycin] + CCCCNC(=O)OCC#CI [3-iodo-2-propynyl butylcarbamate (IPBC)], for which the growth yield turned out to be 91.65 ± 0.79% (40 h) and 92.1% (72 h).
In the case of `CC[C@H]1OC(=O)[C@H](C)[C@@H](O[C@H]2C[C@@](C)(OC)[C@@H](O)[C@H](C)O2)[C@H](C)[C@@H](O[C@@H]2O[C@H](C)C[C@H](N(C)C)[C@H]2O)[C@](C)(O)C[C@@H](C)C(=O)[C@H](C)[C@@H](O)[C@]1(C)O` [Erythromycin] + CCCCNC(=O)OCC#CI [3-iodo-2-propynyl butylcarbamate (IPBC)], the growth yield was found to be 45.3 ± 0.79% (40 h) and 50.8 ± 0.84% (72 h).
For `CC[C@H]1OC(=O)[C@H](C)[C@@H](O[C@H]2C[C@@](C)(OC)[C@@H](O)[C@H](C)O2)[C@H](C)[C@@H](O[C@@H]2O[C@H](C)C[C@H](N(C)C)[C@H]2O)[C@](C)(O)C[C@@H](C)CN(C)[C@H](C)[C@@H](O)[C@]1(C)O` [Azithromycin] + CCCCNC(=O)OCC#CI [3-iodo-2-propynyl butylcarbamate (IPBC)] the same measures were 108.7 ± 0.95% and 106 ± 0.32%.
The like results for `CN1CCC2(C)c3cc(O)ccc3N(C)C12` (single isomer, unassigned; (-)) [(-)-Eseroline fumarate salt] + CCCCNC(=O)OCC#CI [3-iodo-2-propynyl butylcarbamate (IPBC)] were, in that order, 85 ± 4.9% and 90.6 ± 2.1%.
With `C#CCN(C)CCCOc1ccc(Cl)cc1Cl` [Clorgyline hydrochloride] + CCCCNC(=O)OCC#CI [3-iodo-2-propynyl butylcarbamate (IPBC)], the growth yield was 60.36 ± 0.32% (40 h) and 87.2 ± 2.2% (72 h).
For `Oc1cc(Cl)ccc1Oc1ccc(Cl)cc1Cl` [Triclosan] + CCCCNC(=O)OCC#CI [3-iodo-2-propynyl butylcarbamate (IPBC)], the growth yield is, setting by setting: (40 h) 3.02 ± 0.16%; (72 h) 2.2 ± 0.1%.
Consider `CN1[C@@H]2CC[C@H]1C[C@@H](OC(c1ccccc1)c1ccccc1)C2` [Benztropine mesylate] + CCCCNC(=O)OCC#CI [3-iodo-2-propynyl butylcarbamate (IPBC)], for which the growth yield reads like this: (40 h) 84.7 ± 2.1%; (72 h) 96.1 ± 4.4%.
The like results for `C[C@H](CCC(=O)O)[C@H]1CC[C@H]2[C@@H]3[C@@H](O)C[C@@H]4C[C@H](O)CC[C@]4(C)[C@H]3CC[C@]12C` [Urosiol] + CCCCNC(=O)OCC#CI [3-iodo-2-propynyl butylcarbamate (IPBC)] were, in that order, 104 ± 12% and 99.7 ± 5.1%.
For `N[C@@H](C(=O)N[C@@H]1C(=O)N2C(C(=O)O)=C(Cl)CS[C@H]12)c1ccccc1` [Cefaclor hydrate] + CCCCNC(=O)OCC#CI [3-iodo-2-propynyl butylcarbamate (IPBC)] the same measures were 92.9 ± 8.1% and 96.7 ± 4%.
With `CC[N+](C)(CC)CCC[n+]1c(-c2ccccc2)c2cc(N)ccc2c2ccc(N)cc21` [Propidium iodide] + CCCCNC(=O)OCC#CI [3-iodo-2-propynyl butylcarbamate (IPBC)], the growth yield was determined as 8.1 ± 5.6% (40 h) and 12.7 ± 0.32% (72 h).

The values above are taken from the supplement of paper PMC8007513.
